Values joined by “and” are separate entries in the source; they are usually repeats but may differ in a detail not shown here. Equal values may be shown once. Compounds without any hit were thinned out: in the full panel of roughly 83,000, 20% have a hit.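 48-hour exposure, single concentration, 96-well plates; percent growth endpoint where 0 means no net growth. Active: below 10.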 Active and inactive are the calls of the source.
Tests used:
Assay in all cases: NCI-60 one-dose screen, 48 h (100 = growth as untreated, 0 = no growth, -100 = all killed)
Details in all cases: 10 µM
T-47D breast = tested on: T-47D breast
BT-549 breast = tested on: BT-549 breast
MDA-MB-435 melanoma = tested on: MDA-MB-435 melanoma
SW-620 colon = tested on: SW-620 colon
MCF7 breast = tested on: MCF7 breast
HCT-116 colon = tested on: HCT-116 colon
HCC-2998 colon = tested on: HCC-2998 colon
MDA-MB-468 breast = tested on: MDA-MB-468 breast
KM12 colon = tested on: KM12 colon

Measured: growth

CN(C)c1ccc(/C=C/C(=O)c2ccc(NC(=O)CN3C(=O)NC(C)(c4ccccc4)C3=O)cc2)cc1 (stereo not drawn)
inactive: T-47D breast 22.1% | BT-549 breast 49.6% | MDA-MB-435 melanoma 34% | SW-620 colon 74.5% | MCF7 breast 11.8% | HCT-116 colon 26.4% | HCC-2998 colon 38.5%
active: MDA-MB-468 breast 7.04%

COc1cc(OC(F)(F)F)ccc1C(=O)Nc1sc2c(c1C#N)CCC(=O)C2
active: T-47D breast -4.87%
inactive: BT-549 breast 14.1% | MDA-MB-435 melanoma 97.9% | SW-620 colon 31.6% | MCF7 breast 73.2% | HCT-116 colon 40.7% | HCC-2998 colon 111% | MDA-MB-468 breast 77.7%

CC(=O)NS(=O)(=O)c1ccc(NC(=O)CSC2=NC(c3ccccc3)C(C(C)=O)=C(C)N2)cc1 (stereo not drawn)
inactive: T-47D breast 99.7% | BT-549 breast 116% | MDA-MB-435 melanoma 104% | SW-620 colon 106% | MCF7 breast 95.2% | HCT-116 colon 102% | HCC-2998 colon 108% | MDA-MB-468 breast 110%

Cc1nn(-c2ccccc2)c2ncn(CC(=O)N/N=C/c3c[nH]c4ccccc34)c(=O)c12
inactive: T-47D breast 83.2% | BT-549 breast 99.4% | MDA-MB-435 melanoma 94.9% | SW-620 colon 95.4% | MCF7 breast 68.7% | HCT-116 colon 82.5% | HCC-2998 colon 114% | MDA-MB-468 breast 102%

Brc1ccc(/C=N/Nc2ncnc3sc4c(c23)CCN(Cc2ccccc2)C4)cc1
inactive: T-47D breast 91.6% | BT-549 breast 102% | MDA-MB-435 melanoma 73.5% | SW-620 colon 35% | MCF7 breast 42.8% | HCT-116 colon 33.3% | HCC-2998 colon 91.4%
active: MDA-MB-468 breast -7.6%

N#Cc1c(NC(=O)c2cccc(C(F)(F)F)c2)sc2c1CCC(O)=C2
active: MDA-MB-435 melanoma 9.7% | MDA-MB-468 breast -18.6%
inactive: T-47D breast 16.5% | BT-549 breast 44.6% | SW-620 colon 35.4% | MCF7 breast 27.9% | HCT-116 colon 40.4% | HCC-2998 colon 36.3%

Nc1nc2c(F)c(F)c(F)c(F)c2s1
inactive: T-47D breast 91.3% | BT-549 breast 105% | MDA-MB-435 melanoma 101% | SW-620 colon 106% | MCF7 breast 93.7% | HCT-116 colon 113% | HCC-2998 colon 116% | MDA-MB-468 breast 97.9%

COc1cccc(C(N)=Nc2ccc(OCCCCCCn3cncn3)cc2)c1
inactive: T-47D breast 46.1% | BT-549 breast 20.5% | SW-620 colon 38.1% | MCF7 breast 19.2% | HCC-2998 colon 18.5% | KM12 colon 18.6% | MDA-MB-468 breast 17.5%

NC1=NC(c2ccccc2Cl)N=C(Nc2nn[nH]n2)N1 (stereo not drawn)
inactive: T-47D breast 99.1% | BT-549 breast 107% | MDA-MB-435 melanoma 102% | SW-620 colon 106% | MCF7 breast 93.3% | HCT-116 colon 103% | HCC-2998 colon 104% | MDA-MB-468 breast 103%

CC(=O)Nc1ccc(-n2cnc3cc(-c4ccc(O)cc4)ccc32)cc1C
inactive: T-47D breast 32.6% | BT-549 breast 50.7% | SW-620 colon 44.2% | MCF7 breast 50.9% | HCT-116 colon 70% | HCC-2998 colon 60.7%
active: MDA-MB-435 melanoma -13.2% | MDA-MB-468 breast -7.11%

COc1cc2oc(-c3cccc(C(=O)Nc4ccc(Cl)cc4)c3)cc(=O)c2c(OCCNC(=O)CNC(=O)OC(C)(C)C)c1OC
inactive: T-47D breast 59% | BT-549 breast 51.2% | MDA-MB-435 melanoma 66.7% | SW-620 colon 110% | MCF7 breast 42% | HCT-116 colon 41.6% | HCC-2998 colon 102% | MDA-MB-468 breast 67.4%

COc1ccc(-c2nc(S(=O)(=O)c3ccc(C)cc3)c(S(=O)(=O)CC(=O)N(C)Cc3ccccc3)o2)cc1
active: T-47D breast -57.8% | SW-620 colon 9.27% | MCF7 breast 7.73% | HCT-116 colon 6.34% | MDA-MB-468 breast -38.8%
inactive: BT-549 breast 72.6% | MDA-MB-435 melanoma 32% | HCC-2998 colon 46.6%

O=C(Nc1cccc([N+](=O)[O-])c1)Nc1cccc([N+](=O)[O-])c1
7.95% (active) and 24.6% (inactive): MDA-MB-468 breast
inactive: T-47D breast 40.6% | BT-549 breast 67.1% | MDA-MB-435 melanoma 90.3% | SW-620 colon 87.9% | MCF7 breast 72.5% | HCT-116 colon 54.4% | HCC-2998 colon 88%

NC(=Nc1ccc(OCCCCCCCCn2ccnn2)cc1)c1ccccc1
inactive: T-47D breast 40% | BT-549 breast 56.6% | SW-620 colon 32.4% | MCF7 breast 13.8% | HCC-2998 colon 23.8% | KM12 colon 18.2% | MDA-MB-468 breast 24%

COc1ccc(-c2ccc(SCC(=O)Nc3ccc(C#N)cc3)nn2)cc1
inactive: T-47D breast 79.5% | BT-549 breast 88.6% | MDA-MB-435 melanoma 98.8% | SW-620 colon 102% | MCF7 breast 88.8% | HCT-116 colon 87% | HCC-2998 colon 104% | MDA-MB-468 breast 88.1%

C=C(c1ccc(OC)c(N)c1)c1cc(C)nc2ccccc12
inactive: T-47D breast 62.6% | BT-549 breast 64.8% | SW-620 colon 18.4% | HCC-2998 colon 11.4%
active: MDA-MB-435 melanoma -48.9% | MCF7 breast 9.03% | HCT-116 colon 8.49% | MDA-MB-468 breast -16.3%

O=C(CS(=O)(=O)c1oc(-c2ccc(Cl)cc2)nc1S(=O)(=O)c1ccccc1)N1CCCC1
active: T-47D breast -66.9% | BT-549 breast -3.43% | MDA-MB-435 melanoma -41.8% | SW-620 colon -70.1% | MCF7 breast -70.1% | HCT-116 colon 0.106% | MDA-MB-468 breast -90.5%
inactive: HCC-2998 colon 21.8%

C#Cc1ccc(S(=O)(=O)Nc2cccc(-c3csc(NC(C)=O)n3)c2)cc1
inactive: T-47D breast 42.8% | BT-549 breast 55.7% | MDA-MB-435 melanoma 51.5% | SW-620 colon 95.2% | MCF7 breast 64.5% | HCT-116 colon 77.9% | HCC-2998 colon 91.3% | MDA-MB-468 breast 37.9%

C/C(=N\N=C\c1ccc(N(C)C)cc1)c1ccc2c(c1)Nc1ccccc1S2
inactive: T-47D breast 44.6% | BT-549 breast 58.2% | MDA-MB-435 melanoma 51.1% | SW-620 colon 35.3% | MCF7 breast 35.8% | HCT-116 colon 31.4% | HCC-2998 colon 54.4%
active: MDA-MB-468 breast 8.43%

CNC(=O)c1cc(-c2ccc(NC(=O)Nc3ccc(C)cc3)cc2)nc2cccnc12
active: MDA-MB-468 breast -14.3%
inactive: T-47D breast 89.6% | BT-549 breast 104% | MDA-MB-435 melanoma 109% | SW-620 colon 104% | MCF7 breast 45.6% | HCT-116 colon 89.7% | HCC-2998 colon 121%

CN1CCN(c2ccc(C(=O)/C=C/c3cc(C(F)(F)F)ccc3Cl)cc2)CC1
active: T-47D breast -37.4% | BT-549 breast -72.6% | MDA-MB-435 melanoma -56.5% | SW-620 colon -70.7% | MCF7 breast -85.3% | HCT-116 colon -61.7% | HCC-2998 colon -98.1% | MDA-MB-468 breast -97.6%

COc1cc2c3c(n(CCCNCCO)c(=O)c2cc1OC)-c1nc2c(cc1C3=O)OCO2
inactive: BT-549 breast 25.3% | MDA-MB-435 melanoma 45.2% | SW-620 colon 20.2% | HCC-2998 colon 11.6%
active: T-47D breast 1.91% | MCF7 breast -11.4% | HCT-116 colon -49.8% | MDA-MB-468 breast -58.8%

Nc1nc(Nc2ccc(Cl)cc2)n(Cc2cccc(Br)c2)n1
active: BT-549 breast -51.4% | MDA-MB-435 melanoma -64.9% | SW-620 colon -16.5% | MCF7 breast -31.6% | HCT-116 colon -57.7% | HCC-2998 colon -71.6% | MDA-MB-468 breast -46.5%
inactive: T-47D breast 15.1%

CC(=O)Nc1ccc(-c2cn(-c3cccc(C(=O)Nc4ccc(Cl)c(C(F)(F)F)c4)c3)nn2)cn1
active: BT-549 breast -52.7% | MDA-MB-435 melanoma -70.6% | SW-620 colon -75.5% | MCF7 breast -48.3% | HCT-116 colon -53.9% | HCC-2998 colon -36.1% | MDA-MB-468 breast -68.5%
inactive: T-47D breast 16.3%

CC(C)(C)c1ccc(NCc2cn(-c3ccc(C(=O)O)cc3)nc2-c2ccc(C#N)cc2)cc1
inactive: T-47D breast 21.4% | MDA-MB-435 melanoma 34% | SW-620 colon 32.2% | MDA-MB-468 breast 19%
active: BT-549 breast -2.13% | MCF7 breast 6.04% | HCT-116 colon -13.9% | HCC-2998 colon -66.6%

O=S(=O)(Nc1ncccn1)c1ccc(-n2c(-c3ccc(Br)cc3)nc(-c3ccccc3)c2-c2ccccc2)cc1
inactive: MDA-MB-435 melanoma 42.7% | SW-620 colon 48.5% | MCF7 breast 28.6% | HCT-116 colon 34.5% | HCC-2998 colon 39.7% | MDA-MB-468 breast 24.3%
active: T-47D breast 2.77% | BT-549 breast 8.3%

O=c1oc2ccc(-c3ccc(F)cc3F)cc2c(=O)n1-c1ccc(Cl)c(C(F)(F)F)c1
inactive: SW-620 colon 13%
active: T-47D breast -12.5% | BT-549 breast -37.4% | MDA-MB-435 melanoma -5.35% | MCF7 breast -16.2% | HCT-116 colon 9.46% | HCC-2998 colon 2.17% | MDA-MB-468 breast 3.54% and -40.4%

COc1ccc(N(C)c2cc(C#N)nc3ccccc23)cc1/C=C/C(=O)NO
active: T-47D breast -10.8% | BT-549 breast -49.4% | MDA-MB-435 melanoma -70.5% | SW-620 colon -37.5% | MCF7 breast -20.8% | HCT-116 colon -9.52% | HCC-2998 colon -94.8% | MDA-MB-468 breast -86.1%

O=C(Cn1cc(CSc2nnc3oc4ccccc4n23)nn1)Nc1ccc(Br)cc1
inactive: T-47D breast 70.5% | BT-549 breast 92.1% | MDA-MB-435 melanoma 98.1% | SW-620 colon 108% | MCF7 breast 65.3% | HCT-116 colon 82% | HCC-2998 colon 96.4% | MDA-MB-468 breast 80.1%

O=C(CNc1nc(-c2ccccc2)cs1)Nc1ccc([N+](=O)[O-])cc1
active: T-47D breast 2.53% | SW-620 colon 7.63% | MCF7 breast 1.69% | HCC-2998 colon -97.8% | MDA-MB-468 breast -88.2%
inactive: BT-549 breast 12.3% | MDA-MB-435 melanoma 40.6% | HCT-116 colon 11.7%

— PubChem BioAssay (NCI)
